The target of test [1] is Glucocorticoid receptor (Homo sapiens) (UniProt P04150). Kind of test: GR-GFP Redistribution (AID 450;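 active means compounds whose dose series gives a full or clear partial fitted curve of increased nuclear translocation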; further: potency means the concentration at half of the fitted maximal effect). The note with it: U2OS GR-GFP nuclear translocation, laser cytometry, 2 h.
For test [2] the target is unchanged. Kind of test: GR-EFC Redistribution (AID 451; calls by dose curve; further: potency means the concentration at half of the fitted maximal effect). The following applies: CHO-K1 GR-EFC translocation, beta-gal luminescence, 2 h. An outline of the steps: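 CHO-K1 cells stably expressing nuclear-localized β-gal enzyme acceptor and GR fused C-terminally to the enzyme donor fragment; ligand-driven nuclear translocation restores β-gal by complementation. Compounds titrated up to 46 uM final, 2 h at 37 °C; luminescence read.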

Test [3] concerns the target Alpha-galactosidase (Coffea arabica) (UniProt Q42656). Put plainly: Counterscreen for Glucocerebrosidase Inhibitors: qHTS Assay for Coffee Bean alpha-Galactosidase at pH 4.5 (AID 957).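 Further: plate controls were enzyme alone for no effect and no enzyme for full effect.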 The following applies: purified coffee bean alpha-galactosidase, fluorogenic substrate; series mostly up to 76.9 µM. The method in brief:
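Fluorogenic qHTS at pH 4.5 (citrate buffer with Tween-20): 2 nM enzyme, 80 uM 4-MU-alpha-galactoside substrate, compound titrated 0.7 nM to 77 uM, 20 min room temperature. Glycine/NaOH stop; 4-MU read Ex 365/Em 440; Hill-equation AC50 against no-enzyme and enzyme controls.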

For test [4], the target named is Alpha-galactosidase A (Homo sapiens) (UniProt P06280). Put plainly: Counterscreen for Glucocerebrosidase Inhibitors: qHTS Assay for Human alpha-Galactosidase at pH 4.5 (AID 992). Further: 0% is about no effect. The following applies: purified enzyme, fluorogenic substrate; series mostly up to 76.9 µM. An outline of the steps: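 Fluorogenic 4-MU alpha-D-galactoside (80 uM) hydrolysis, 2 nM enzyme, pH 4.5 citrate buffer + 0.005% Tween-20; 20 min RT; NaOH/glycine pH 10 stop; Ex365/Em440. Compounds titrated 0.7 nM–77 uM; Hill-equation AC50.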
Sequence of Alpha-galactosidase A (Homo sapiens) (P06280 whole entry, looked up): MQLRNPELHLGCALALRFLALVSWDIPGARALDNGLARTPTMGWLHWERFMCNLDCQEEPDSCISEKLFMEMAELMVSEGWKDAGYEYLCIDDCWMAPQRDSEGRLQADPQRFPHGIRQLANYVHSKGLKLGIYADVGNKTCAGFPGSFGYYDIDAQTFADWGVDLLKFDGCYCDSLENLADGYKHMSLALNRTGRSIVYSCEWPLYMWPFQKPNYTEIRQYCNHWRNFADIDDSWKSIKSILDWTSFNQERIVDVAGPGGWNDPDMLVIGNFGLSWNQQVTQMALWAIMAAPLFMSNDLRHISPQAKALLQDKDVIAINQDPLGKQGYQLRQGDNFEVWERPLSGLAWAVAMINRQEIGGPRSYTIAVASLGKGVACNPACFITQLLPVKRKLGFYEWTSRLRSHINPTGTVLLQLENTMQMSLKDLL
In general terms: Counterscreens check selectivity or assay interference.

In test [5] the target is alpha-glucosidase (Oryza sativa, rice) (UniProt Q653V4). Kind of test: Counterscreen for Glucocerebrosidase Inhibitors: qHTS Assay for Rice alpha-Glucosidase at pH 5.0 (AID 997).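 Further: 0% = full activity with enzyme and -100% = basal without enzyme.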 The following applies: rice alpha-glucosidase enzyme activity; series mostly up to 76.9 µM. An outline of the steps:
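Endpoint fluorogenic assay at pH 5.0: compounds (0.7 nM to 77 uM) titrated against 4 nM rice enzyme and 400 uM 4-MU-alpha-glucoside for 20 min at room temperature; NaOH/glycine stop, read ex 365/em 440 nm, Hill-fitted AC50.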

Test [6] addresses Alpha-galactosidase (Coffea arabica) (UniProt Q42656). Kind of test: Counterscreen for Glucocerebrosidase Inhibitors: qHTS Assay for Coffee Bean alpha-Galactosidase at pH 5.9 (AID 998).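 Further: plate controls were uninhibited enzyme for no effect and no-enzyme basal signal for full effect.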 The note with it: coffee bean alpha-galactosidase enzyme assay; series mostly up to 76.9 µM. An outline of the steps:
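In 50 mM citric acid pH 5.9 with 0.005% Tween-20, coffee bean enzyme hydrolyses 80 uM 4-MU alpha-D-galactopyranoside over 20 min at RT. Activity is normalized to controls; AC50 comes from Hill-modelled concentration-response data.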

For another test, the system named is 3D7. Kind of test: qHTS profiling for inhibitors of Plasmodium falciparum proliferation (AID 504749). Further: nearly all actives have a fitted effect of over 60% in size. Further: potency means the concentration at half of the fitted maximal effect. The following applies: P. falciparum in erythrocytes, SYBR Green DNA, 72 h; series mostly up to 28.7 µM. An outline of the steps:
(§1)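 Quantitative HTS: compounds pinned into medium, infected erythrocytes added (0.3% parasitemia, 2.5% hematocrit), 72 h culture at 37 C under 5% CO2. Saponin/Triton lysis with SYBR Green I, overnight RT, then fluorescence read.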

Another test relates to CP211. Described as above. The following applies: P. falciparum in erythrocytes, SYBR Green DNA, 72 h; series mostly up to 28.7 µM. An outline of the steps:
as §1

The subject of the next test is CP247. Described as above. The note with it: P. falciparum in erythrocytes, SYBR Green DNA, 72 h; series mostly up to 28.7 µM. An outline of the steps:
as §1

The next test concerns CP256. The test is described as above. The note with it: P. falciparum in erythrocytes, SYBR Green DNA, 72 h; series mostly up to 28.7 µM. The method in brief:
as §1

The subject of a further test is CP268. The description is as above. The note with it: P. falciparum in erythrocytes, SYBR Green DNA, 72 h; series mostly up to 28.7 µM. An outline of the steps:
as §1

The subject of the next test is Dd2. Described as above. The note with it: P. falciparum in erythrocytes, SYBR Green DNA, 72 h; series mostly up to 28.7 µM. An outline of the steps: as §1
Another test concerns ECU. The test is described as above. The note with it: P. falciparum in erythrocytes, SYBR Green DNA, 72 h; series mostly up to 28.7 µM. An outline of the steps: as §1
In the next test the test system is FAB9. The description is as above. The note with it: P. falciparum in erythrocytes, SYBR Green DNA, 72 h; series mostly up to 28.7 µM. The method in brief:
as §1

Another test deals with PC15. The description is as above. The following applies: P. falciparum in erythrocytes, SYBR Green DNA, 72 h; series mostly up to 28.7 µM. An outline of the steps: as §1
Another test deals with PC49. The description is as above. The following applies: P. falciparum in erythrocytes, SYBR Green DNA, 72 h; series mostly up to 28.7 µM. The method in brief:
as §1

A further test relates to W2. The test is described as above. The following applies: P. falciparum in erythrocytes, SYBR Green DNA, 72 h; series mostly up to 12.8 µM. An outline of the steps: as §1
A short description of test [7]: Primary qHTS to identify inhibitors of SARS-CoV-2 cell entry (AID 1645846; calls by dose curve; further: nearly all actives have a fitted effect of over 45% in size; further: potency means the concentration at half of the fitted maximal effect). The following applies: SARS-CoV-2 pseudovirus cell entry assay, luminescence; activity change, negative = inhibition: at 57.1 µM (top of the series) unless noted. An outline of the steps:
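Entry measured by luciferase signal 48 h after adding SARS-CoV-2-S pseudotyped MLV particles to HEK293-ACE2 cells preincubated 1 h with compounds. Normalisation: bald particles and spike particles.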
On the technique in general: qHTS replaces the single test concentration by a dilution series.

Test [8] deals with Cytochrome P450 2D6 (Homo sapiens) (UniProt P10635). Put plainly: Cytochrome P450 family 2 subfamily D member 6 (CYP2D6) small molecule antagonists: luciferase biochemical (cell-free) qHTS assay (AID 1645840; active means well fitted curve in the direction sought with a large enough effect in the repeat runs; an effect the other way counts as inactive or inconclusive; further: nearly all actives have a fitted effect of over 55% in size; further: potency means the concentration at half of the fitted maximal effect; on activity change, negative = inhibition: on the % scale 0 is the no-effect control and ±100 the full control effect). The note with it: P450-Glo CYP2D6 enzyme, luciferin luminescence, 1 h; series mostly up to 57.4 µM. An outline of the steps: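 P450-Glo CYP2D6 system: proluciferin substrate converted by enzyme to luciferin, read by luminescence proportional to activity. Enzyme-substrate mix with compound 10 min at room temperature, then NADPH regeneration 1 h before detection reagent.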
Sequence of Cytochrome P450 2D6 (Homo sapiens) (P10635 whole entry, looked up): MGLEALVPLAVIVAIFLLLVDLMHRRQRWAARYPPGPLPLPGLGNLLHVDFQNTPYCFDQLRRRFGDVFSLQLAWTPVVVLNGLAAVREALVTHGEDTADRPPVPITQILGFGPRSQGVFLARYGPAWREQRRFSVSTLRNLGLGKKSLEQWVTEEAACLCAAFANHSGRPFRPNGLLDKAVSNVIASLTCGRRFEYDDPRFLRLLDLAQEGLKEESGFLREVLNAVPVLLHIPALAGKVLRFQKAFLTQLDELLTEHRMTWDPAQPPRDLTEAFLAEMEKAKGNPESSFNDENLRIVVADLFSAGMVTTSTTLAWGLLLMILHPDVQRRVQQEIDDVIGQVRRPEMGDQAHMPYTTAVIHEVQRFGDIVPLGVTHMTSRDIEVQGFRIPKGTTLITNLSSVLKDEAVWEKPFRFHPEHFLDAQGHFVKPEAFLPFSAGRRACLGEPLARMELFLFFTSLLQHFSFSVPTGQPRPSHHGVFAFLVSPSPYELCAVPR

Test [9] concerns the target Cytochrome P450 2C9 (Homo sapiens) (UniProt P11712). Put plainly: Cytochrome P450 family 2 subfamily C member 9 (CYP2C9) small molecule antagonists: luciferase biochemical (cell-free) qHTS assay (AID 1645842; active means well fitted curve in the direction sought with a large enough effect in the repeat runs; an effect the other way counts as inactive or inconclusive; further: nearly all actives have a fitted effect of over 55% in size; further: potency means the concentration at half of the fitted maximal effect; on activity change, negative = inhibition: on the % scale 0 is the no-effect control and ±100 the full control effect). The note with it: P450-Glo CYP2C9 enzyme assay, luciferin luminescence; series mostly up to 57.4 µM. The method in brief: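 P450-Glo CYP2C9 system: proluciferin substrate with enzyme in mix containing 0.4% BSA, 10 min at room temperature, then NADPH regeneration solution added and incubated 1 h at 37C. Detection reagent stopped reaction; luminescence read after 20 min as RLU.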

“And” between values parts separate entries of the source, which are not always exact repeats. Equal entries are not always repeated. Records with an inconclusive call do not appear. The source made the active and inactive calls. Unless noted, the call rests on the fitted dose curve; in most records, active means well fitted curve in the direction sought with a large enough effect; inconclusive means small, poorly fitted or top-dose-only effect, or another doubt; inactive means no such curve, though single readings can be large; an effect the other way counts as inactive or inconclusive.

Sequence of Cytochrome P450 2C9 (Homo sapiens) (P11712 whole entry, looked up): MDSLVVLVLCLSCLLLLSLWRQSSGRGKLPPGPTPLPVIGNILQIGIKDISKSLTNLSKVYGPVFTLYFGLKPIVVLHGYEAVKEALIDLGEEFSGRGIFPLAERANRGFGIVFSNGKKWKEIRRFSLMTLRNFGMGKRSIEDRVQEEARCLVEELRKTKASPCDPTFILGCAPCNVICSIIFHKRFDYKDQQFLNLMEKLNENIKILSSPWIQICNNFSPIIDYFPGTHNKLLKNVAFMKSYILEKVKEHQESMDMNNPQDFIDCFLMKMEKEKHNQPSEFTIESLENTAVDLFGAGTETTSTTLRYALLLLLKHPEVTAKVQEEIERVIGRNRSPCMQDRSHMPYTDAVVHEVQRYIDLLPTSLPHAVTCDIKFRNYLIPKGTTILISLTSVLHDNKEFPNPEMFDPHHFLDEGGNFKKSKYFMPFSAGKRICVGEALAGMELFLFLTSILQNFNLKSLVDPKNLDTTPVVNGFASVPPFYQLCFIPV
Sequence of Alpha-galactosidase (Coffea arabica) (Q42656 whole entry, looked up): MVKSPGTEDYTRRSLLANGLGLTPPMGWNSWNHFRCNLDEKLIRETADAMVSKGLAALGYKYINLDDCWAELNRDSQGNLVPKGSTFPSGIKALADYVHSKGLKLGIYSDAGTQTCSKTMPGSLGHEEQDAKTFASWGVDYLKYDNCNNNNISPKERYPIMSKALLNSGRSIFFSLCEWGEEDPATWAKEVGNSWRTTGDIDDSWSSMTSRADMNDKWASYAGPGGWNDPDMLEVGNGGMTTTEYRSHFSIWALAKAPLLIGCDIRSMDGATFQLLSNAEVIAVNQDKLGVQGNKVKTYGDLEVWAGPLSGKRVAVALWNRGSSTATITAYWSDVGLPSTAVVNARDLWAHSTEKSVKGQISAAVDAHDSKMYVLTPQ
Sequence of Glucocorticoid receptor (Homo sapiens) (P04150 whole entry, looked up, the tested form may be a part): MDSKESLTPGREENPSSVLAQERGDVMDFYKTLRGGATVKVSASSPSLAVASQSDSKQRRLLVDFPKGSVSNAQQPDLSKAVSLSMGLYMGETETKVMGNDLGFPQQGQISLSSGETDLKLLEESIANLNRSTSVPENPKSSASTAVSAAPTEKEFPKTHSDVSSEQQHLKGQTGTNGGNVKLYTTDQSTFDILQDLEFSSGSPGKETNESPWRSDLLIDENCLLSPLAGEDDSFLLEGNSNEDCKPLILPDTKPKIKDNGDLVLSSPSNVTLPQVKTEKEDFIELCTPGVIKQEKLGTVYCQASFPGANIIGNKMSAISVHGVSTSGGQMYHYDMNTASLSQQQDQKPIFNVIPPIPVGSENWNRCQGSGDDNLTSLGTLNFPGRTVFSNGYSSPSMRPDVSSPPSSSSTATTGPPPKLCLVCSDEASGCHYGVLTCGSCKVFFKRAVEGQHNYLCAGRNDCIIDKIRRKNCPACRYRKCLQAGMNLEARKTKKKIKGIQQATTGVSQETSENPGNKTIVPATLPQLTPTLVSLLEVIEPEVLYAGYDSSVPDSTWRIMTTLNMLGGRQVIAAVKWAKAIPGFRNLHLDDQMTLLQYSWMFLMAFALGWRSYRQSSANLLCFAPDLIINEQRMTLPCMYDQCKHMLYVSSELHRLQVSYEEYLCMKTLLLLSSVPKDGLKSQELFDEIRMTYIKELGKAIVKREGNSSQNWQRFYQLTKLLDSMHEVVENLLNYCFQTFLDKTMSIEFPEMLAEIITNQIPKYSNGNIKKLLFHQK

Regarding `COc1cc(C=C(C#N)C#N)cc(O)c1O`, the Potency in [1] and in [2] was > 46 µM (inactive) each time. Besides, the outcome in test [3], in test [4], in test [5] and in test [6] was inactive.
Turning to `CCN(CC)C(=O)N[C@@H]1C[C@@H]2c3cccc4[nH]cc(c34)C[C@H]2N(C)C1`, the Potency result in the test with 3D7, with CP247, with CP268, in the test on ECU, in the test with FAB9 and in the test with PC15 was “inactive” in each case. Moreover, the Potency result in the test with PC49 was “inactive”. Also, the Potency with CP211 is 3.38 µM (active); in the test with CP256, 2.24 µM (active); in the test with Dd2 it was 3.98 µM (active); in the test with W2, 1.69 µM (active).
With `CCCC[N+]1(C)C2CC(OC(=O)C(CO)c3ccccc3)CC1C1OC12` (stereo not drawn), the Potency entry with 3D7, in the test on CP211, in the test on CP247, in the test on CP256, in the test on CP268 and with Dd2 was “inactive” in each case. Further, the Potency result in the test on ECU, in the test with FAB9, with PC15, in the test on PC49 and with W2 was “inactive” throughout.
Consider `C[C@H]1OC[C@@H](C[N+](C)(C)C)O1`, for which the Potency was > 46 µM (inactive) and > 20.6 µM (inactive) in test [1]; > 46 µM (inactive) in [2]. Besides, the outcome in [3], in [4], in test [5] and in test [6] was inactive.
Regarding `Oc1ccc2c3c1O[C@H]1[C@@H](O)CC[C@@]4(O)C(C2)N(CC2CCC2)CCC314` (stereo partly drawn), the Potency entry in the test on 3D7, in the test on CP211, in the test with CP247, with CP256, in the test with CP268 and in the test on Dd2 was “inactive” in each case. Besides, the Potency entry in the test on ECU, with FAB9, in the test with PC15, in the test with PC49 and in the test on W2 was “inactive” each time.
Take `CCCN(CCC)C(=O)Cc1c(-c2ccc(Cl)cc2)nc2c(Cl)cc(Cl)cn12`: the Potency in [2] is > 46 µM (inactive). Also, the outcome in test [3], in test [4], in test [5] and in test [6] was inactive.
In the case of `NNCc1cccc(O)c1`, the Potency in [1] and in test [2] was > 46 µM (inactive) each time. Moreover, the outcome in test [3], in test [4], in test [5] and in test [6] was inactive.
With `C#CCN(C)C(C)Cc1ccccc1` (stereo not drawn), the Potency in test [1] is > 20.6 µM (inactive).
With `CC(C)(O)C1C2OC(=O)C1[C@]1(O)C[C@H]3O[C@]34C(=O)O[C@H]2[C@]14C` (stereo partly drawn) (tested in a mixture with another compound), the Potency entry in the test with 3D7, with CP211, with CP247, with CP256, with CP268 and in the test on Dd2 was “inactive” each time. Besides, the Potency result in the test on ECU, in the test with FAB9, with PC15, in the test with PC49 and in the test on W2 was “inactive” each time.
On to `CCCCN1C2CCC1CC(OC(c1ccc(F)cc1)c1ccc(F)cc1)C2` (stereo not drawn), for which the call in test [3], in test [4], in test [5] and in [6] was inactive.
On to `C/C1=C/C[C@@H](/C(C)=C/c2csc(C)n2)OC(=O)C[C@H](O)C(C)(C)C(=O)[C@H](C)[C@@H](O)[C@@H](C)CCC1`, for which, in [7], the activity change, negative = inhibition was -64.3%.
On to `CCOC(=O)C=C(C)C=CC[C@@H](C)CCCC(C)C`, for which the Potency result in [8] is “inactive”. Also, in test [9], the Potency is 10.7 µM (active).
Regarding `CNC(C)[C@@H](O)c1ccc(O)cc1` (stereo partly drawn), the Potency entry (in test [8]; in test [9]; in the test with 3D7; in the test on CP211; with CP247; with CP256) was “inactive” each time. Further, the Potency entry in the test with CP268, in the test on Dd2, in the test on ECU, in the test with FAB9, with PC15 and in the test with PC49 was “inactive” each time. In addition, the Potency result in the test with W2 was “inactive”.
Consider `NCCNc1ccc(NCCN)c2c1C(=O)c1ccncc1C2=O`, for which the Potency in [7] is 7.94 µM (active).
For `CC1(C)[C@H](C=C(Cl)Cl)[C@@H]1C(=O)OCc1c(F)c(F)cc(F)c1F`, the Potency result in [8] was “inactive”. In addition, the Potency in test [9] is 12 µM (active).
As for `C[C@]12C[C@@H]3S[C@H]3C[C@@H]1CC[C@H]1[C@H]3CC[C@@H](O)[C@@]3(C)CC[C@@H]12`, the Potency result in test [8] and in [7] was “inactive” each time. Also, the Potency in test [9] was 0.107 µM (active).
`CC(Cc1ccc2c(c1)OCO2)NCC(O)c1ccc(O)c(O)c1` (stereo not drawn): the Potency is 0.674 µM (active) in test [8] and 15.1 µM (active) in test [9].
As to `CCCCN=C(N)NC(=N)N`, in test [7], the outcome was “inactive [setting not given]”.
Take `CCCCCCCCCCCCCCCCCCCCCC(=O)Nc1ccn([C@@H]2O[C@H](CO)[C@@H](O)[C@@H]2O)c(=O)n1`: the activity change, negative = inhibition in test [7] is -93.7% [at 27.1 µM].

The values above are taken from PubChem BioAssay (NCATS).
